Laboratory results taken from PubChem BioAssay (NCATS).
Values without a mark were called inactive. Records with an inconclusive call do not appear. Entries that show only a call come without a potency. The source made the active and inactive calls. Calls come from the whole dose curve; as a rule, active = well fitted curve in the direction sought with a large enough effect; inconclusive = small, poorly fitted or top-dose-only effect, or another doubt; inactive = no such curve, though single readings can be large; an effect the other way counts as inactive or inconclusive.

What was measured:
[1] = qHTS to identify inhibitors of the type 1 interferon - major histocompatibility complex class I in skeletal muscle: primary screen against the NCATS Mechanism Interrogation Plate v5.0 (MIPE) Libary (AID 1347411); note: nearly all actives have a fitted effect of over 65% in size; note: potency is the fitted concentration of half-maximal effect
In short: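 Immortalized human C25cl48 myoblasts with HiBit knocked into endogenous HLA-B*08:01 were stimulated with 4.0 ng/ml IFN-beta and exposed to compounds (11-point 1:3 titration, top 46 uM final) for 24 hrs at 37 C; HiBiT lytic luminescence measured.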

[2] = qHTS to identify inhibitors of the type 1 interferon - major histocompatibility complex class I in skeletal muscle: primary screen against the NCATS LOPAC collection (AID 1347405);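 note: lytic HiBiT luminescence reporting HLA-B protein level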; note: potency is the fitted concentration of half-maximal effect
In short: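 Immortalized human C25cl48 myoblasts with HiBiT knocked into endogenous HLA-B*08:01 were stimulated with 4.0 ng/ml IFN-beta and given compounds in a 7-point, 1:4.3 titration from 46 uM final; after 24 hrs, lytic HiBiT luminescence was read.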

[3] = qHTS for inhibitors of adenylyl cyclases using a fission yeast platform: a pilot screen against the NCATS LOPAC library (AID 1347410)
In short: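 Growth medium went into the plates first, then compounds were pinned (final up to 57 µM), then CHP2027 yeast were added. Plates were incubated overnight (18 h) at 30C in the dark, and GFP was measured by laser scanning cytometry.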

[4] = qHTS to identify inhibitors of the type 1 interferon - major histocompatibility complex class I in skeletal muscle: primary screen against the NCATS Pharmaceutical Collection (AID 1347407);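 note: luminescence of HiBiT knocked into endogenous HLA-B as interferon-induced MHC class I level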
In short: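 Cells were seeded with 4 ng/ml IFN-beta, incubated 1 h, then dosed with compounds over eight 1:5 steps up to 46 uM final. After 24 h at 37 C, HiBiT lytic reagent was added and luminescence read after 10 min lysis in the dark.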

[5] = UWB1.289-WTBRCA1 Cancer Cell Toxicity qHTS against the NCATS CANVASS Library (AID 1347354); details: UWB1.289-WTBRCA1 viability, CellTiter-Glo luminescence, 72 h; note: potency is the fitted concentration of half-maximal effect
In short: (§1)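 Cells were seeded at 1000 per well and allowed to settle 4 hours at 37 degrees C before pin transfer of compounds as an 11-point series. Viability was read by CellTiter-Glo luminescence after 72 hours' exposure.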

[6] = HEK-293 Cancer Cell Toxicity qHTS against the NCATS CANVASS Library (AID 1347355); details: HEK-293 viability, CellTiter-Glo luminescence, 72 h; note: potency is the fitted concentration of half-maximal effect; nearly all actives have a fitted effect of over 65% in size
In short: as §1

[7] = biological target: Luciferin 4-monooxygenase (Photinus pyralis) (UniProt P08659); assay: Firefly luciferase counterscreen qHTS: Assay Interference Panel against the NCATS CANVASS Library (AID 1347363); note: series mostly up to about 57 µM
In short: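 Purified P. pyralis luciferase was added to compounds (11-point series) preincubated 15 min at room temperature with substrate containing 0.013 mM D-luciferin and 0.013 mM ATP; luminescence was read after 5 min.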

[8] = KB-8-5-11 Cancer Cell Toxicity qHTS against the NCATS CANVASS Library (AID 1347364); details: KB-8-5-11 MDR cells viability, CellTiter-Glo, 72 h; note: potency is the fitted concentration of half-maximal effect; nearly all actives have a fitted effect of over 75% in size
In short: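 KB-8-5-11 cells (500/well) in DMEM + 10% FBS were exposed to compounds in an 11-point qHTS series for 72 hr at 37C, 5% CO2. Viability was read by CellTiter-Glo luminescence.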

[9] = KB-3-1 Cancer Cell Toxicity qHTS against the NCATS CANVASS Library (AID 1347366); details: KB-3-1 viability, CellTiter-Glo luminescence, 72 h; note: potency is the fitted concentration of half-maximal effect; nearly all actives have a fitted effect of over 75% in size
In short: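 Seed KB-3-1 cells at 500/well in DMEM with 10% FBS, add compounds, incubate 72 hr at 37C and 5% CO2, then add CellTiter-Glo and read luminescence after 10 minutes.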

[10] = qHTS for ATAD5 Agonist screened against the NCATS CANVASS Library (AID 1347367);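 note: luciferase reporter driven by ATAD5 which rises upon DNA damage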
In short: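 Step one plated reporter cells and let them acclimate 5hr. Step two pinned compounds with MMS as positive and 0.46% DMSO as negative control. After 16hr incubation, fluorescence viability then luminescence were read.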

[11] = qHTS for ATAD5 Antagonist screened against the NCATS CANVASS Library (AID 1347370); details: HEK293T-ATAD5-luc, 5-FUrd stimulated, luminescence, 16 h; note: potency is the fitted concentration of half-maximal effect; nearly all actives have a fitted effect of over 65% in size
In short: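 HEK293T cells with a stably integrated ATAD5-controlled luciferase reporter were exposed to compounds (11-pt) alongside 10 uM 5-fluorouridine as ATAD5 stabilizer for 16hr at 37C. Viability was read by CellTiter-Fluor fluorescence, then ATAD5 by luminescence.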

[12] = biological target: Nuclear receptor subfamily 1 group I member 3 (Homo sapiens) (UniProt Q14994); assay: qHTS for Constitutive Androstane Receptor (CAR) Agonist screened against the NCATS CANVASS Library (AID 1347373);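 note: every well also contained 1.5 µM PK11195 alongside the test compound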
In short: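 HepG2 cells stably expressing hCAR and a CYP2B6-2.2kb luciferase reporter were treated for 24hr at 37C with compounds (11-point qHTS) in the presence of 1.5uM PK11195. Reporter activation was read by ONE-Glo luminescence.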

[13] = 10-beta competent E. coli microbial cell viability qHTS against the NCATS CANVASS Library (AID 1347376); note: series mostly up to about 46 µM
In short: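 10-beta competent E. coli (0.9 OD culture diluted to 0.2 OD) exposed to compounds in an 11-point qHTS series, incubated overnight at 37C, 5% CO2. Viability read as ATP by BacTiter-Glo luminescence after 20 min at room temperature.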

[14] = qHTS for Antimalaria activity screened against the NCATS CANVASS Library (AID 1347380); note: potency is the fitted concentration of half-maximal effect; nearly all actives have a fitted effect of over 40% in size; details: P. falciparum Dd2 growth, SYBR Green fluorescence, 72 h
In short: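 P. falciparum Dd2-infected RBCs (2.5% hematocrit final, 0.3% parasitemia) in Albumax II RPMI were exposed to compounds in an 11-point qHTS series for 72 h at 37C under 5% O2/5% CO2, then lysed with SYBR Green.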

[15] = Inflammasome Signaling qHTS Counterscreen: IL-1-beta AlphaLISA counterscreen against the NCATS CANVASS Library (AID 1347381);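 note: cell-free check with purified IL-1β in medium and no THP-1 cells; series mostly up to about 57 µM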
In short: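 To flag interference with the AlphaLISA read-out, a known amount of purified IL-1-beta (4 pg) replaced cell supernatant. Detection used anti-IL-1-beta acceptor beads, biotinylated antibody and streptavidin donor beads at room temperature.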

[16] = qHTS for Activators of p53 Stress Response Pathway screened against the NCATS CANVASS Library (AID 1347388); details: p53RE-bla HCT-116, beta-lactamase reporter, 16 h; note: potency is the fitted concentration of half-maximal effect
In short: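 p53RE-bla HCT-116 cells (4000/well) were plated 5 h at 37C, exposed to compounds for 16 h at 37C over an 11-point concentration series, then loaded with CCF4 for 2 h at room temperature; 460/530 nm emission ratio read.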

[17] = qHTS assay for small molecule disruptors of mitochondrial membrane potential screened against the NCATS CANVASS Library (AID 1347389); details: HepG2 mitochondrial membrane potential, m-MPI red/green ratio, 1.5 h; note: potency is the fitted concentration of half-maximal effect; nearly all actives have a fitted effect of over 60% in size
In short: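 HepG2 cells (2,000/well) were plated overnight at 37C, exposed to compound for 1 hr at 37C/5% CO2, then loaded with Mito-MPS dye for 30 min. Depolarization was read as a drop in red (590 nm) to green (535 nm) fluorescence ratio.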

[18] = qHTS for activators of Nrf2/ARE signaling pathway screened against the NCATS CANVASS Library (AID 1347391); note: nearly all actives have a fitted effect of over 60% in size
In short: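 ARE-bla HepG2 beta-lactamase reporter cells, 2000 cells/well, were preincubated 5 h, then exposed to compounds (11-point series) for 16 h at 37C. CCF4 fluorescence (ex 405, em 460/530 nm) after 2 h at room temperature.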

[19] = Vero-766 cells viability qHTS against the NCATS CANVASS Library: Counterscreen for Zika virus inhibition assay (AID 1347394); details: Vero 766 viability, CellTiter-Glo luminescence, 72 h; note: potency is the fitted concentration of half-maximal effect; nearly all actives have a fitted effect of over 60% in size
In short: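 This cytotoxicity counterscreen uses African green monkey Vero 766 cells in the absence of Zika virus. Compounds are incubated with cells for 72 h, and ATP-based luminescence reports viability.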

[20] = Redox Reaction Profiling qHTS: Assay Interference Panel against the NCATS CANVASS Library (AID 1347401)
In short: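 Resazurin (5 uM) conversion to resorufin measured with 200 uM DTT in 50 mM HEPES pH 7.3, 50 mM NaCl. Compounds tested in 11-point qHTS series. Fluorescence (ex 525/em 598 nm) read before and after 15 min dark incubation.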

Chain of Luciferin 4-monooxygenase (Photinus pyralis) (P08659 whole entry, looked up): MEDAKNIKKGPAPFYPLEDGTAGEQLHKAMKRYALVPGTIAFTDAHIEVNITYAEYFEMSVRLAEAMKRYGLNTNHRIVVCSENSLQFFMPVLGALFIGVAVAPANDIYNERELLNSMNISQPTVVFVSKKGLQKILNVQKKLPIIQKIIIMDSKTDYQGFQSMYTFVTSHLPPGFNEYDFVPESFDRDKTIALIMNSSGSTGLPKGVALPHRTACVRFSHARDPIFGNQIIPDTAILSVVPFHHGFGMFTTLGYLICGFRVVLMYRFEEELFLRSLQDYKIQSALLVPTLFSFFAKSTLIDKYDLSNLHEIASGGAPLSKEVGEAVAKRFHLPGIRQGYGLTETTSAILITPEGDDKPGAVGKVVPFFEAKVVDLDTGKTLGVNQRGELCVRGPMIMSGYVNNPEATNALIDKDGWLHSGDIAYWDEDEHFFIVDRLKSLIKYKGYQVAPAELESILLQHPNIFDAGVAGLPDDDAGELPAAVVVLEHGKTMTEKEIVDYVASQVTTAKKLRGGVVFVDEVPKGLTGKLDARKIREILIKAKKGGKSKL
Chain of Nuclear receptor subfamily 1 group I member 3 (Homo sapiens) (Q14994 whole entry, looked up): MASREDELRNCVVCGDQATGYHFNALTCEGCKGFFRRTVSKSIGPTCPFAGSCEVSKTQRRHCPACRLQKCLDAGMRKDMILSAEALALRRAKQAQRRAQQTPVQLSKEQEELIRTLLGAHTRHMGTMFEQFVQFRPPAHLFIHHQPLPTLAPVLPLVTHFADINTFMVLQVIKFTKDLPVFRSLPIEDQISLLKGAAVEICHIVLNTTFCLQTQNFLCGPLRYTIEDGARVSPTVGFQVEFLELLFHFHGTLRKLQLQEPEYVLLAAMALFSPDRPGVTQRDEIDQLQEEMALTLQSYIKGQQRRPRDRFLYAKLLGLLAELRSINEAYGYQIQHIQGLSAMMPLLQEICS

In the case of `O=C(Nc1ccnc(NC(=O)C2CC2)c1)c1c(Cl)cccc1Cl`, the Potency [1] is reported as “inactive”.
For `Nc1nccc(-c2c(-c3ccc(F)cc3)ncn2C2CCCCC2)n1`, the Potency [1] was “inactive”.
In the case of `CN[C@H]1CC[C@@H](c2ccc(Cl)c(Cl)c2)c2ccccc21`, the Potency [2] is reported as 28.2 µM (active) and the outcome [3] is reported as “inactive”.
In the case of `Cc1c(F)ccc(C(=O)Nc2cc([N+](=O)[O-])ccc2N2CCN(C)CC2)c1Cl`, the Potency [1] is reported as “inactive”.
For `Cn1ncnc1[C@H]1c2n[nH]c(=O)c3cc(F)cc(c23)N[C@@H]1c1ccc(F)cc1`, the Potency [1] was “inactive”.
In the case of `O=C(NC[C@H](O)CN1CCc2ccccc2C1)c1ccnc(NC2CCC2)c1`, the Potency [1] is reported as “inactive”.
With `Cn1cc(-c2ccc3c(c2)CCN3C(=O)Cc2cccc(C(F)(F)F)c2)c2c(N)ncnc21` the Potency [1] was “inactive”.
With `COc1ccc(-n2c(SCCCN3C(=O)c4cccc5cccc(c45)C3=O)nnc2-c2ccncc2)cc1` the Potency [1] was “inactive”.
For `C=CC(=O)Nc1cccc(Nc2nc(Nc3ccc(NC4CN(CCF)C4)cc3OC)ncc2C(F)(F)F)c1`, the Potency [1] was 16.5 µM (active).
With `COC1CCN(C(=O)c2cc(Cc3n[nH]c(=O)c4ccccc34)ccc2F)CC1` the Potency [1] was “inactive”.
For `Cc1ccc(C(=O)Nc2ccc(CN3CCN(C)CC3)c(C(F)(F)F)c2)cc1C#Cc1cnc2[nH]ncc2c1`, the Potency [1] was 0.117 µM (active).
With `Cn1cc(-c2ccc(F)c(C(F)(F)F)c2)nc1C1CCN(c2ncnc3[nH]ncc23)CC1` the Potency [1] was “inactive”.
With `C[C@@H](c1ccc2nccn2c1)n1nnc2ncc(-c3cnn(C)c3)nc21` the Potency [1] was “inactive”.
With `COc1cccc(OCCCN)c1-c1cc(Nc2cnc(C#N)cn2)n[nH]1` the Potency [1] was 6.58 µM (active).
In the case of `NCCCC(=O)O`, the Potency [2] is reported as “inactive” and the outcome [3] is reported as “inactive”.
With `Cc1nnc(C[C@@H]2C=C(c3ccc(Cl)cc3)c3ccccc3-n3c(C)nnc32)o1` the Potency [1] was “inactive”.
For `COC(=O)Nc1cc(Nc2cc(NC3CC3)c3ncc(C#N)n3n2)c(Cl)c(N2CCN(C)CC2)c1`, the Potency [1] was 4.66 µM (active).
In the case of `CCN(c1cc(-c2ccc(CN3CCOCC3)cc2)cc(C(=O)NCc2c(C)cc(C)[nH]c2=O)c1C)C1CCOCC1`, the Potency [1] is reported as “inactive”.
With `O=C(O)C1=CO[C@@H](O[C@@H]2O[C@H](CO)[C@@H](O)[C@H](O)[C@H]2O)[C@@H]2C(CO)=CC[C@H]12` the Potency [1] was “inactive”.
In the case of `O=C(NCCCNc1nc(Nc2cccc(CN3CCOCC3)c2)ncc1C1CC1)C1CCC1`, the Potency [1] is reported as “inactive”.
With `O=C1NC(=O)C(c2cnc3ccccn23)=C1c1cn2c3c(cc(F)cc13)CN(C(=O)N1CCCCC1)CC2` the Potency [1] was 18.6 µM (active).
With `Oc1cccc(-c2c3nc(c(-c4cccc(O)c4)c4ccc([nH]4)c(-c4cccc(O)c4)c4nc(c(-c5cccc(O)c5)c5ccc2[nH]5)CC4)C=C3)c1` the outcome [4] was “inactive”.
In the case of `Cc1c(NC(=O)c2cc3c(s2)CCCC3)cccc1-c1cn(C)c(=O)c(Nc2ccc(C3C(=O)N(C)CCN3C)cc2)n1` (stereo unspecified), the Potency [1] is reported as “inactive”.
With `Fc1ccc2[nH]ccc2c1-c1nc(N2CCOCC2)c2sc(CN3CCN(CC4CC4)CC3)cc2n1` the Potency [1] was 33 µM (active).
In the case of `CCNC(=O)C#Cc1ccc2c(C(=Nc3ccc(CN(C)C)cc3)c3ccccc3)c(O)[nH]c2c1`, the Potency [1] is reported as 4.04 µM (active).
For `CC(C)CC(=O)c1c(O)cc2c(c1O)C(CC(C)C)C1=C(O2)C(C)(C)C(=O)C(C)(C)C1=O` (stereo unspecified), the Potency [5] was 18.8 µM (active), the Potency [6] was 20.9 µM (active) and the outcome [7] was “inactive”. For the same molecule, the Potency [8] was 16.6 µM (active), the Potency [9] was 26.4 µM (active) and the outcome [10] was “inactive”. For the same molecule, the Potency [11] was 20.9 µM (active), the outcome [12] was “inactive” and the outcome [13] was “inactive”. For the same molecule, the Potency [14] was 0.594 µM (active), the outcome [15] was “inactive” and the Potency [16] was 20.9 µM (active). The Potency [17] was 3.31 µM (active), the outcome [18] was “inactive” and the Potency [19] was 6.6 µM (active). For the same molecule, the outcome [20] was “inactive”.
For `COc1ccc(-c2c(C)nn3c(NCCN4CCOCC4)cc(C)nc23)cc1OC`, the Potency [1] was “inactive”.
Work on `COc1c(C)cc(NC(=O)c2nn(Cc3ccc(F)cc3)c3c2CN(C(=O)c2ccc[nH]2)C[C@]3(C)C(N)=O)cc1C` yielded an activity change, negative = inhibition [1] of -14.7% [at 8.44 µM].
In the case of `COC(=O)N1CC2(CC2)C[C@H](C(=O)NO)[C@H]1C(=O)N1CCN(c2ccccc2)CC1`, the Potency [1] is reported as “inactive”.
